Epigenetic mod = epigenetic modulators derepressing GFP locus in mouse cells | mouse C127i GFP locus derepression, cytometry, 30 h | Potency, µM (top dose mostly 46.1 µM) | 68,000 tested, 0.09% active
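Derepression screen: silenced CMV-GFP reporter in murine C127i cells, 30 h compound incubation at 37 C, washed cells imaged by laser-scanning cytometer to enumerate GFP-expressing objects of 20 to 120 um.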
15-hLO-2 inh = 15-hLO-2 (ALOX15B) enzyme inhibition | Potency, µM (doses to about 57.1 µM), most hits filed as inhibitors | purified 15hLO-2, xylenol orange hydroperoxide absorbance | 110,000 tested, 0.56% active | AID 881; note: nearly all actives have a fitted effect of over 60% in size
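Screening format was qHTS against 50 nM purified 15hLO-2 in Hepes pH 7.5 with detergent. Activity follows hydroperoxide formation from 45 uM arachidonic acid, measured as 573:405 nm absorbance ratio of the ferric-xylenol orange complex.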
HBB splice mod = modulators of hemoglobin beta chain splicing; HBB splicing reporter cell assay, activation; EGFP reporter with mutant IVS2-654 intron; response scale: normalised to 500 nM splice-correcting PNA; Potency, µM (titrated, usually from 46.1 µM), most hits filed as activators; 65,000 tested, 0.06% active; AID 925
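Compounds were applied for 2 days to HeLa EGFP-654 cells, 500/well in Optimem with 2% FCS. The reporter's EGFP is disrupted by mis-splicing of beta-globin intron IVS2-654. Readout: summed well GFP fluorescence from 488 nm laser scanning; reference was 500 nM antisense […] 654 PNA.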
15-hLO inh = blocks human 15-lipoxygenase activity; Potency, µM (titrated, usually from 57.1 µM), actives largely listed as inhibitors; AID 887; 74,000 tested, 1.4% active; purified 15hLO-1, xylenol orange hydroperoxide absorbance; note: nearly all actives have a fitted effect of over 55% in size
Target sequence (P16050 whole entry, looked up): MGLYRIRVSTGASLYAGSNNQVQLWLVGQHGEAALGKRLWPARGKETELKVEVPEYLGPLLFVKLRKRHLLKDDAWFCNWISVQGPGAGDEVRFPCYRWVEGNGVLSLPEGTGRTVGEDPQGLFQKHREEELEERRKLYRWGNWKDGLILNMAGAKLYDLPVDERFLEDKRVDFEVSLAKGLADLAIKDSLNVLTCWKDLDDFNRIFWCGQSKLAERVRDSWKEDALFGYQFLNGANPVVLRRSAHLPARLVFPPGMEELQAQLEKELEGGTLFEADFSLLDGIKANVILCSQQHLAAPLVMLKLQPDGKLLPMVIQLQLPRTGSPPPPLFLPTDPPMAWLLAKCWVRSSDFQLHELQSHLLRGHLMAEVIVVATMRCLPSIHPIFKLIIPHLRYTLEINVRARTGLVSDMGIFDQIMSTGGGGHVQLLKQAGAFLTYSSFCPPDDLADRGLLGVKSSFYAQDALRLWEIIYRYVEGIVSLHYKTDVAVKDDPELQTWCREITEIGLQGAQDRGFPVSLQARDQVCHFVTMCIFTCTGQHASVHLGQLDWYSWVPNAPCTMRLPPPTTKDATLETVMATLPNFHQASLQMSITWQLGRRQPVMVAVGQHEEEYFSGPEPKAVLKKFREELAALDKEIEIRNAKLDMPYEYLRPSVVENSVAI
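Quantitative HTS in 25 mM Hepes pH 7.5 containing 0.01% Triton X-100: human 15hLO-1 at 40 nM, arachidonic acid at 50 uM, 6 min turnover. Product quantified via ferrous oxidation/xylenol orange, 573:405 nm absorbance ratio.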
Ub-GFP proteasome = proteasome inhibitors stabilizing ubiquitin-GFP reporter; 67,000 tested, under 10 active; Ubiquitin-GFP reporter cells, proteasome inhibition, GFP fluorescence; response scale: untreated = 0%, 10 µM MG-132 = 100%; Potency, µM (highest dose often 45.9 µM), actives largely listed as activators; AID 526; active = well fitted activation curve with a large enough effect, not every such curve was filed as active; inconclusive = small, poorly fitted or top-dose-only effect, or another doubt; inactive = no such curve, though single readings can be large or run the other way
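Reporter cells (U2OS, ubiquitin-G76V-GFP fusion) are plated overnight, then treated 4 hr at 37 °C with compound titrations from 46 uM down to 2.9 nM. Activity is scaled against untreated cells and 10 uM MG-132.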
Tau filament bind = binders of human tau filaments; P10636; recombinant tau filaments, thioflavin S fluorescence, 15 h; filaments grown with octadecylsulfate alongside compound; Potency, µM (top dose mostly 57.1 µM); 71,000 tested, 2% active;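 note: actives lower thioflavin S fluorescence by blocking filaments or displacing dye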
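Recombinant tau protein (human, 1 uM final) plus 30 uM ODS in HEPES pH 7.4 with NaCl, DTT and thioflavine S. Compound present from the start; fluorescence at 510 nm after 15 h, 37 C.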
A number is an active result; - = inactive; ? = inconclusive; . = not tested or not shown; [ ] = another dose, or the depositor's remark. Only some compounds are listed: those with a hit (about 2.3% of all), similar ones and a draw of the others. Unless noted, calls come from the whole dose curve; as a rule, active = well fitted curve in the direction sought with a large enough effect; inconclusive = small, poorly fitted or top-dose-only effect, or another doubt; inactive = no such curve, though single readings can be large; an effect the other way counts as inactive or inconclusive.

SMILES	Epigenetic mod	15-hLO-2 inh	HBB splice mod	15-hLO inh	Ub-GFP proteasome	Tau filament bind
Clc1ccc2c(c1)C1OCCC1C(c1ccco1)N2 (centres undefined)	-	-	.	-	-	25.1µM
Nc1nc2ccc(Cl)cc2c2nc(-c3ccco3)nn12	-	-	-	-	-	-
C=C1C[C@@]23C[C@]1(O)CC[C@@H]2[C@]12C=C[C@@H](O)[C@](C)(C(=O)O1)[C@H]2[C@H]3C(=O)O	-	-	-	-	-	-
COc1ccc(C2CC(=O)N3CN(Cc4ccco4)CSC3=C2C#N)cc1 (centres undefined)	-	-	-[0.369 µM]	?	-	-
Cc1nn(-c2ccc(S(=O)(=O)O)cc2)c(O)c1N=Nc1ccc(-c2ccc(N=Nc3ccc4c(S(=O)(=O)O)cc(S(=O)(=O)O)c(N)c4c3O)c(O)c2)cc1O.[Cu].[Cu]	-[9.22 µM]	-[11.4 µM]	-[9.22 µM]	3.98µM	-[9.17 µM]	-[11.4 µM]
CCCCCCCCCCCCCCCCCC(=O)NC[C@@H](COP(=O)([O-])OCC[N+](C)(C)C)OCC	-	-	-	-	-	-
Oc1c(Cl)cc(Cl)c2c1NCCC2	-	5µM	-	1.6µM	-	?
COc1cc(C(=O)Nc2nnc(-c3sccc3C)s2)cc(OC)c1OC	-	-	-	20µM	-	-
O=C(Nc1ccc2c(c1)nc1n2CCN(C2CCCCC2)C1)c1ccco1	-	.	-	-	-	25.1µM
COc1ccc(-c2nc3cnc(Nc4cccc(OC)c4)nc3n(Cc3cccs3)c2=O)cc1	-[9.22 µM]	-	-	-	-	-
COc1ccc(C2CC(=O)N3CN(c4ccc(C)c(Cl)c4)CSC3=C2C#N)cc1 (centres undefined)	.	15.8µM	-	?	-	-
COc1c(-c2coc3cc4c(cc3c2=O)CC(O)C(C)(C)O4)ccc2c1C=CC(C)(C)O2 (centres undefined)	.	?	.	-	.	.
COc1cccc2cc(C(=O)C3=C(O)C(=O)N(Cc4ccco4)C3c3cccnc3)oc12 (centres undefined)	-	-	-	-	-	-
CCOCCOC(=O)C1=C(C)Nc2ccc(C)cc2S1	-	16µM	-	?	-	13µM
c1ccc(Nc2nc(-c3ccoc3)nc3ccccc23)cc1	-[9.22 µM]	-	-	-	-	13µM
COc1ccc(CCn2c(-c3ccco3)nc3ccccc3c2=O)cc1OC	-	-[2.29 µM]	-[0.0738 µM]	3.98µM	-[9.17 µM]	-[11.4 µM]
COc1cc(/C=C(\C#N)C(=O)c2ccc(O)c(O)c2)cc(I)c1O	-	-	-	1µM	-	-
CCOC(=O)C1=C(C)Nc2ccc(C)cc2S1	.	4µM	.	.	.	.
Cc1cc(C)nc(Nc2ccc(N3CCCC3)cc2)n1	-	?	-	?	-	16µM
CC(=O)Nc1ccccc1-c1nc2ccc(C(=O)N3CCN(c4ccccc4)CC3)cc2[nH]c1=O	.	.	-	-	-	15.8µM
O=c1c2ccccc2sn1-c1cc(S(=O)(=O)N2CCOCC2)ccc1N1CCCC1	.	1µM	.	.	.	.
O=C(O)CCC(=O)Nc1ccc(N2CCCCCC2)cc1	-	-	-	-	-	-
Cc1cc(C)nc(SCc2nc3nc(C)cc(C)n3c2Br)n1	.	-	.	.	.	.
Cc1cc(N2CCOCC2)c2c(N)c(C)cc(C)c2n1	-	-	-	-	-	16µM
CCOC(=O)CNC(=O)c1ccc2[nH]c3c(c2c1)CCCC3	-	-	-	-	-	-
SMILES	Epigenetic mod	15-hLO-2 inh	HBB splice mod	15-hLO inh	Ub-GFP proteasome	Tau filament bind
CCNc1ncc2nc(-c3ccc(Cl)cc3)c(=O)n(CCC#N)c2n1	-[9.22 µM]	-	-	-	-	-
CC(C)c1ccc(C2CC(=O)N3CN(Cc4ccco4)CSC3=C2C#N)cc1 (centres undefined)	-	?	-[0.369 µM]	13µM	-	?
N#Cc1sc2nc3c(c(-c4ccco4)c2c1N)CCCC3	-	-	-	-	-	3.16µM
CCCC(=O)N(c1ccc2oc(=O)sc2c1)S(=O)(=O)c1cccs1	-	-	-	15.8µM	-	-
COc1ccc(O)c(-c2c(-c3ccc(Cl)cc3)n[nH]c2C)c1	-	-	-[0.369 µM]	25.1µM	.	-
O=C(Nc1ccccn1)c1ccco1	.	-	.	.	.	.
COc1ccc(Nc2cc(C(=O)NCCCN3CCOCC3)c3ccccc3n2)cc1OC	.	-	.	.	.	.
CCS(=O)(=O)NCc1ccc2[nH]c3c(c2c1)CCCC3	-	-	-	0.4µM	-	-
C/C=C(/C(=C/C)c1ccc(O)cc1)c1ccc(O)cc1	-	16µM	.	25µM	.	.
CCc1cccc2c3c([nH]c12)[C@](CC)(CC(=O)O)OCC3	-	.	-	.	-	-
Cc1ccc2[nH]c(=O)c(CN(Cc3ccc4c(c3)OCO4)Cc3nnnn3Cc3ccco3)cc2c1	-	-[2.29 µM]	.	?	-	-
Cc1ccc(C2N(c3cccc(Cl)c3)C(=O)C3CCCN32)o1 (centres undefined)	-	-	-	-	-	-

High-throughput results: PubChem, National Center for Advancing Translational Sciences (NCATS)
